# Screens deposited in PubChem by National Center for Advancing Translational Sciences (NCATS).
# RORgamma inh – inhibitors of mouse ROR gamma transcriptional activity; P51450; Drosophila S2 Gal4-RORgamma UAS-luciferase reporter, 20 h; Potency, µM (highest dose often 53.6 µM), for the others: at the top dose activity change, negative = inhibition, actives largely listed as inhibitors; hit rate 5.4% among 310,000; AID 2551; also: % is scaled to controls: 0 for no effect and ±100 for the full control effect; nearly all actives have a fitted effect of over 60% in size
# Target sequence (P51450 whole entry, looked up, the tested form may be a part): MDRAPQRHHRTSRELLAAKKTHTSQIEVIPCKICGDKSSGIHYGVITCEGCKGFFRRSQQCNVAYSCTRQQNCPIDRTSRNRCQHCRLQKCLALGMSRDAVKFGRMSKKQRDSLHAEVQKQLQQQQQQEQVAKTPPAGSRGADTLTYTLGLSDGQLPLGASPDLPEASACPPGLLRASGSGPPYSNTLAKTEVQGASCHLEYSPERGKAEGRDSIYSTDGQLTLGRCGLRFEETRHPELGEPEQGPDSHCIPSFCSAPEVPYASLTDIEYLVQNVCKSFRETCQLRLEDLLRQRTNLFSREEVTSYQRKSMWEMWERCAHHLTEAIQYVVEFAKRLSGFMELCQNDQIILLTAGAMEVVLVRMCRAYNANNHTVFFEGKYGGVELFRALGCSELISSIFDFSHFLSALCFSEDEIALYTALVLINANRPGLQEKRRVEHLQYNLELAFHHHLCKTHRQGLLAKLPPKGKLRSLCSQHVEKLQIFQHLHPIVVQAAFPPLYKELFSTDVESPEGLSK
#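 Stable Schneider cell line, Gal4 DNA-binding domain fused to ROR gamma, UAS-luciferase. Cmpd 1 hr RT → CuSO4 700 uM final → 20 hr RT → luciferase reagent 10 min → luminescence.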
# HEK293 tox – cytotoxic in the GLP-1 receptor inverse agonist counter-screen. HEK293 cAMP-luciferase reporter cells, luminescence, 24 h. Potency, µM (highest dose often 38.3 µM), for the others: at the highest dose activity change, negative = inhibition, most hits filed as inhibitors. hit rate 0.13% among 410,000;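 also: loss of luciferase light is scored as toxicity; % is scaled to controls: 0 for no effect and ±100 for the full control effect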
#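 Here, cytotoxicity is scored as loss of luminescence. The MLSMR collection was tested on cells seeded in medium containing 10% Nu serum, with a 24 hr compound exposure preceded by 12 hours of culture.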
# GLP1R inv ag – GLP-1 receptor (human) inverse agonism; HEK293 GLP-1R CRE-luciferase, luminescence, 24 h; GLP-1R form is constitutively active; P43220; AID 624417; hit rate 1.6% among 410,000; Potency, µM (titrated, usually from 38.3 µM), inactives show top-dose activity change, negative = inhibition, usual class: inhibitors; also: % is scaled to controls: 0 for no effect and ±100 for the full control effect; nearly all actives have a fitted effect of over 55% in size
#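 Assay principle: reduced luminescence from a cAMP-responsive reporter in HEK293 cells co-expressing a constitutively active GLP-1R. Conditions: 24 hr compound incubation, 37 deg C, 5% CO2.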
# VP16 counter – Gal4-VP16 reporter inhibition counter-screen; Drosophila S2 Gal4-VP16 UAS-luciferase, luminescence, 20 h; Potency, µM (series often up to 53.6 µM), without a hit: at the highest dose activity, negative = inhibition, hits mostly inhibitors; hit rate 3.5% among 310,000; AID 2546;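 also: Gal4-VP16 expression switched on by copper sulfate through the metallothionein promoter; % is scaled to controls: 0 for no effect and ±100 for the full control effect; nearly all actives have a fitted effect of over 50% in size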
# GLP-1R agonist – GLP-1 receptor (human) agonism; HEK293 GLP-1R CRE-luciferase, luminescence, 4-6 h; cells express a hypersensitive GLP-1R form; Potency, µM (highest dose often 45.6 µM), inactives show at the top dose activation, most hits filed as activators; hit rate 0.007% among 380,000; AID 624172; also: % of control where 0% means no effect
# * marks the source's active call; other numbers are inactive results; i = inactive; ? = inconclusive; · = not tested or not shown; [ ] = dose if it differs, or a comment. In the library only some 5.9% were active in any assay of this set; here they are far more common. Calls follow the shape of the dose curve; as a rule, active = well fitted curve in the direction sought with a large enough effect; inconclusive = small, poorly fitted or top-dose-only effect, or another doubt; inactive = no such curve, though single readings can be large; an effect the other way counts as inactive or inconclusive. Potency is read from the fitted curve at half-maximal effect.
SMILES,RORgamma inh,HEK293 tox,GLP1R inv ag,VP16 counter,GLP-1R agonist
N#CC(=C(O)COC(=O)CCC1CCCCC1)c1nc2ccccc2[nH]1,·,-4%,2%,·,0%
OC[C@@H]1O[C@H](OC2[C@@H](O)[C@@H](O)[C@@H](O)O[C@@H]2CO)[C@H](O)[C@@H](O)[C@@H]1OC1O[C@H](CO)[C@@H](O)[C@H](O)[C@@H]1O (stereo not given in full),-3%,·,·,-3%,·
COc1ccccc1N1CCN(C(c2ccc(Cl)cc2)c2nnnn2C(C)(C)C)CC1 (stereo not given),-123%,-6%,?,22µM*,-15%
COc1ccc(C(=O)NCCCc2ccccc2)cc1,·,-17%,-29%,·,7%
COc1ccc(C(=O)Nc2cccnc2Cl)cc1OC,-9%,-1%,93%,2%,20%
Cc1ccsc1CN(C)CC(=O)Nc1cccc(S(=O)(=O)N(C)c2ccccc2)c1,·,1%,8.9µM*,·,-24%
CCCCCCCCC/C(=N\O)c1ccccn1,3.5µM*,?,?,11µM*,-3%
CCc1ccc(N2CN(Cc3ccco3)CNC2=S)cc1,3.5µM*,-2%,2%,?,14%
Cc1cc(OCCCn2ccnc2)ccc1C(C)C,-35%,-15%,-18%,?,12%
COc1ccc(-c2nc3c(C#N)c[nH]n3c2NC2CCCCC2)cc1,·,-27%,-26%,·,·
CCOC(=O)c1cccc(NC(=O)[C@H](CSCc2ccccc2)N2Cc3ccccc3C2=O)c1,·,-1%,?,·,1%
Cn1c(NN)nc2sc3c(c2c1=O)CC(C)(C)OC3,1.4µM*,-16%,-3%,3.5µM*,6%
O=C(NCc1ccccc1Cl)C(=O)NCC(c1cccs1)S(=O)(=O)c1cccs1 (stereo not given),·,0%,?,·,·
COc1cc(NC(=S)NC2CC2)c(OC)cc1Cl,10µM*,-1%,-14%,?,0%
Cc1sc2ncnc(N3CCC(C(=O)Nc4cc(S(C)(=O)=O)ccc4Cl)CC3)c2c1C,·,-10%,?,·,7%
CC(C)(Oc1ccc(Cl)cc1)C(=O)N(Cc1ccccc1)c1ccccn1,-9%[10 µM],2%,10µM*,1%,-2%
COc1cccc(-c2csc(N3CCN(C(=S)Nc4ccc(Cl)cc4)CC3)n2)c1,?,5%,?,?,0%
CN1CCN(C(c2ccc(C(F)(F)F)cc2)c2ccc3cccnc3c2O)CC1 (stereo not given),3.2µM*,8%,?,1.6µM*,-5%
CCOC(=O)c1csc(Nc2nc3ccc(F)cc3s2)n1,7.9µM*,?,?,?,16%
Fc1ccc(C(c2nnnn2C2CCCC2)N2CCc3ccccc32)cc1 (stereo not given),2%,4%,?,7%,-6%
CCC12C(=O)C(CC)(C(c3ccccc3)=C1c1ccccc1)[C@@H]1C(=O)N(c3ccccc3)C(=O)C12 (stereo not given in full),5%,3%,3.2µM*,9%,4%
COC(=O)C1=NN(C(=O)c2ccc(Cl)cc2)C(O)(c2ccccc2)C1 (stereo not given),?,13%,15%,?,4%
O=C(CSc1oc(-c2cccs2)nc1S(=O)(=O)c1ccccc1)Nc1ccc(F)cc1,·,-3%,11%,·,·
CCOC(=O)N1N=C(C)CC1(O)c1ccc(Cl)cc1 (stereo not given),-16%,4%,46%,4%,-1%
CC1CCCN(c2ccc3nc4ccccc4c(=O)n3n2)C1 (stereo not given),8.9µM*,3%,5µM*,4.5µM*,-3%
SMILES,RORgamma inh,HEK293 tox,GLP1R inv ag,VP16 counter,GLP-1R agonist
COC(=O)CSCC(=O)Nc1nnc(-c2cccc(C)c2)s1,13µM*,-8%,10%,-29%,1%
COc1ccc(Cn2c(SCc3ccc(C)cc3)nc3cc(OC)c(OC)cc3c2=N)cc1Cl,4µM*,?,-13%,1.4µM*,1%
C=C1C(C2(C)C=CC(=O)C(C)(C)C2CC(=O)OC)CC[C@@]2(C)C(c3ccoc3)OC(=O)C3OC132 (stereo not given in full),27%,·,·,-12%,·
COn1c2c(c3c4nonc4ccc31)CCCC2,16%,46%,0%,13%,1%
COC(=O)N1CCC2(CCN(Cc3cc(C(F)(F)F)cc(C(F)(F)F)c3)CC2)CC1,6%,·,·,4%,·
O=S1(=O)C2CC3OC2(CC3c2ccc(F)cc2)CN1Cc1ccc(Cl)cc1 (stereo not given),?,·,·,-28%,·
COc1cc(S(=O)(=O)NCc2ccncc2)ccc1Br,27%,8%,11%,7.1µM*,6%
C[C@H]1[C@H](C)CC[C@]2(C(=O)O)CC[C@]3(C)C(=CCC4[C@@]5(C)C[C@@H](O)[C@H](O)[C@@](C)(CO)[C@@H]5CC[C@]43C)[C@H]12 (stereo not given in full),11µM*,·,·,-6%,·
Cc1c(Cl)cccc1NC(=S)NN,3.5µM*,-20%,-17%,10µM*,-2%
COc1ccc(C(=O)NCc2nc3ccccc3[nH]2)cc1OC,-5%,-1%,-2%,7%,4%
COc1ccc(OC(=O)COc2ccc(C)cc2)cc1,-18%,1%,2%,-4%,-2%
CCOc1ccc(NC(=S)Nc2ccc(F)cc2)cc1,13µM*,-1%,6%,?,-7%
COc1cccc(/C=C(/C(=O)OCC(=O)NC2CCCC(C)C2C)c2ccccc2)c1 (stereo not given),?,-6%,10µM*,?,10%
[O-]/C(=C(\C(=S)Nc1cccc2ccccc12)[n+]1ccccc1)c1ccc(OC(F)F)cc1,-41%,14%,?,-5%,4%
Cc1nc(N2CCOCC2)c2c(C(=O)N3CCN(c4cccc(C)c4C)CC3)c(C)oc2n1,·,-1%,-15%,·,·
Cc1ccc2nc(NC(=O)CSCC(=O)OCC(=O)c3ccccc3)sc2c1,5µM*,8%,?,2.2µM*,-1%
Cc1cc(C(=O)N/N=C/C=C/c2ccccc2)n[nH]1,-24%,2%,3%,-1%,1%
O=C(NC1=NCCS1)c1cccc(OC(F)F)c1,11µM*,-14%,-22%,-29%,-7%
CC1CC(C)CN(S(=O)(=O)c2ccc(C(=O)Nc3nnc(C4CC4)o3)cc2)C1 (stereo not given),0.56µM*,-17%,?,0.63µM*,9%
CCCCn1c(=O)c2oc3ccccc3c2n(CC(=O)Nc2cccc(Cl)c2C)c1=O,·,2%,6%,·,·
Oc1ccc(NCc2cccc(OCc3ccc(F)cc3)c2)cc1,10µM*,-33%,65%,?,28%
CC(C)CC(NC(=O)C1CCC(C)CC1)C(=O)OCC(=O)c1ccc(Cl)cc1 (stereo not given),·,5%,15%,·,0%
Cc1cc(C)n(-c2nc(Nc3ccccc3C(F)(F)F)nc(-n3nc(C)cc3C)n2)n1,7.1µM*,-23%,?,7.1µM*,-34%
CCOc1cc(OCC)cc(C(=O)NC(=S)Nc2cccc(C(F)(F)F)c2)c1,5µM*,-2%,-8%,0%,-8%
